The nature of assay [1]: OV-KATE Cancer Cell Toxicity qHTS against the NCATS CANVASS Library (AID 1347345). Summed up: (§1)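 Step one: seed 1000 cells per well. Step two: incubate 4 h. Step three: add test compounds in 11 concentrations. Step four: culture 72 h, then add CellTiter-Glo and record luminescence after 15min.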
A short description of assay [2]: UWB1.289 Cancer Cell Toxicity qHTS against the NCATS CANVASS Library (AID 1347347). Further: nearly all actives have a fitted effect of over 60% in size. Further: potency means the concentration at half of the fitted maximal effect. The gist of the method: as §1
For orientation: In qHTS, concentration-response curves come from the screen itself.

Assay [3] in a line: OV-SAHO Cancer Cell Toxicity qHTS against the NCATS CANVASS Library (AID 1347348). Further: nearly all actives have a fitted effect of over 55% in size. Further: potency means the concentration at half of the fitted maximal effect. Summed up: as §1
Assay [4] can be described thus: U-118MG Cancer Cell Toxicity qHTS against the NCATS CANVASS Library (AID 1347351). The gist of the method:
as §1

A short description of assay [5]: COV-362 Cancer Cell Toxicity qHTS against the NCATS CANVASS Library (AID 1347352). Further: series mostly up to about 38 µM. The gist of the method:
(§2)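 Luminescent ATP read-out (CellTiter-Glo, 15min at room temperature) measures survival after cells face an 11-point compound series for 72 hours at 37 degrees C/5% CO2.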

A short description of assay [6]: UWB1.289-WTBRCA1 Cancer Cell Toxicity qHTS against the NCATS CANVASS Library (AID 1347354). Further: potency means the concentration at half of the fitted maximal effect. The gist of the method:
as §2

Assay [7] in a line: HPAF-II 12hr Apoptosis Induction qHTS against the NCATS CANVASS Library (AID 1347358). The gist of the method:
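500 HPAF-II cells/well; cmpds 11-pt; 12 hr, 37 degrees C/5% CO2; Caspase-Glo 3/7 added, 15 min RT dark; luminescence read. Doxorubicin titration as control.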

Assay [8] can be described thus: HEK293 12hr Apoptosis Induction qHTS against the NCATS CANVASS Library (AID 1347361). The gist of the method:
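Read-out: Caspase-Glo 3/7 luminescence (DEVD substrate), 15 min RT. Preceded by 12 h compound exposure of HEK293, 500 cells/well, 11-pt qHTS titration; doxorubicin titration as control.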

The nature of assay [9]: KB-8-5-11 Cancer Cell Toxicity qHTS against the NCATS CANVASS Library (AID 1347364). Further: nearly all actives have a fitted effect of over 75% in size. Further: potency means the concentration at half of the fitted maximal effect. Summed up:
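Plate 500 KB-8-5-11 cells per well in DMEM + 10% FBS, add compounds by pin transfer, incubate 72 hr at 37C. Add CellTiter-Glo, wait 10 minutes at room temperature, read luminescence.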

The nature of assay [10]: qHTS for Hypoxia signaling pathway (HIF-1) agonists against the NCATS CANVASS Library (AID 1347375). Summed up: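 ME-180 HRE-bla reporter cells; 2,000/well, 0.5% dialyzed FBS; cpd added after 5 h, 17 h 37C/5% CO2; CCF4-AM 2 h RT; FRET 460/530 nm; CellTiter-Glo viability same wells, 30 min.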
A short description of assay [11]: Secretion counterscreen for inhibitors of the SERCaMP assay screened against the NCATS CANVASS Library (AID 1347390).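 Further: light from luciferase secreted into medium read as a measure of general secretion; series mostly up to about 77 µM.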 The gist of the method: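 SH-SY5Y cells expressing constitutively secreted GLuc, 1000 cells/well, attached 4 h at 37C, then exposed to compounds (0.001 - 77 uM, 11-pnt series) for 20 h. Coelenterazine added; luminescence read to flag secretory-pathway interferers.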

Assay [12] can be described thus: qHTS for activators of Nrf2/ARE signaling pathway screened against the NCATS CANVASS Library (AID 1347391). Further: nearly all actives have a fitted effect of over 60% in size. Further: potency means the concentration at half of the fitted maximal effect. The gist of the method:
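Plate ARE-bla HepG2 cells at 2000/well and let them settle 5 h. Pin-transfer compounds in DMSO, incubate 16 h at 37C. Load CCF4 for 2 h at room temperature and read blue/green fluorescence.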

Assay [13] can be described thus: qHTS for activators of dead-cell proteases activity screened against the NCATS CANVASS Library (AID 1347392).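 Further: luminescence from protease leaking out of membrane-damaged cells cleaving impermeant substrate; rising signal means more cytotoxicity.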 Summed up:
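HepG2 cells (2000/well) attached 18 h at 37C, then exposed 5 h to compounds (11-point qHTS). Dead-cell protease activity read as luminescence from cell-impermeant AAF-aminoluciferin substrate after 15 min at room temperature.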

The nature of assay [14]: qHTS for inhibitors of ER calcium dysfunction: SERCaMP assay screened against the NCATS CANVASS Library (AID 1347393). Further: nearly all actives have a fitted effect of over 40% in size. Further: potency means the concentration at half of the fitted maximal effect. Summed up:
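qHTS in SH-SY5Y reporter cells: 16 h compound pretreatment, 4 h thapsigargin, then secreted Gaussia luciferase measured by luminescence.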

Assay [15] can be described thus: qHTS for inhibitors of Wild type Zika virus screened against the NCATS CANVASS Library (AID 1347396).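 Further: ATP luminescence of surviving cells so rescue from viral cell killing; series mostly up to about 46 µM.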 Summed up: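 Vero 766 cells, 1000/well, o/n attach; cpds pin-transferred (11-pt qHTS); WT Zika added; 72 h, 37C, 5% CO2; CellTiter Glo lumi. Uninfected + vehicle = 100% inhibition.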
Assay [16] is described as follows: HPAF-II Cancer Cell Toxicity qHTS against the NCATS CANVASS Library (AID 1347346). Further: potency means the concentration at half of the fitted maximal effect; nearly all actives have a fitted effect of over 55% in size. Summed up:
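Luminescence from CellTiter-Glo, added after 72 h compound exposure and a 15 min room-temperature incubation, served as the viability readout. HPAF-II cells (1000/well) received an 11-point concentration series.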

Assay [17] is described as follows: SW1088 Cancer Cell Toxicity qHTS against the NCATS CANVASS Library (AID 1347350). Further: nearly all actives have a fitted effect of over 75% in size. Further: potency means the concentration at half of the fitted maximal effect. Summed up: as §1
Assay [18] can be described thus: qHTS assay for small molecule disruptors of mitochondrial membrane potential screened against the NCATS CANVASS Library (AID 1347389). Further: nearly all actives have a fitted effect of over 60% in size. Further: potency means the concentration at half of the fitted maximal effect. Summed up: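 HepG2, 2,000 cells/well, attached overnight; compound 1 hr, 37C, 5% CO2; Mito-MPS dye 30 min, 37C; fluorescence 535 nm (monomer) and 590 nm (aggregate); decreased 590/535 ratio = depolarization.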
Assay [19] in a line: Redox Reaction Profiling qHTS: Assay Interference Panel against the NCATS CANVASS Library (AID 1347401). Summed up: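 Resazurin (5 uM) conversion to resorufin measured with 200 uM DTT in 50 mM HEPES pH 7.3, 50 mM NaCl. Compounds tested in 11-point qHTS series. Fluorescence (ex 525/em 598 nm) read before and after 15 min dark incubation.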
Assay [20] is described as follows: qHTS for Antimalaria activity screened against the NCATS CANVASS Library (AID 1347380).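 Further: Plasmodium falciparum strain Dd2 asexual parasites grown in red blood cells; series mostly up to about 29 µM; nearly all actives have a fitted effect of over 40% in size.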 Summed up:
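Dd2 strain, infected erythrocytes 2.5% Hct final / 0.3% parasitemia. 11-pt qHTS titration, 72 h, 37C, 5% O2, 5% CO2. Lysis buffer + SYBR Green, 18 h, fluorescence 485/535 nm.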

Records with an inconclusive call do not appear. Unmarked numbers belong to inactive results. Calls of active or inactive are those of the source. The call rests on the fitted dose curve; in most records, active means well fitted curve in the direction sought with a large enough effect; inconclusive means small, poorly fitted or top-dose-only effect, or another doubt; inactive means no such curve, though single readings can be large; an effect the other way counts as inactive or inconclusive. Bridge positions count the residues as written; N and C are the ends. Square brackets hold non-standard residues; d marks the D form. Side chains are listed from the residue outwards. Peptide text beside a SMILES is read from it. * marks the point of attachment. Phg(4-OMe) = COc1ccc([C@H](N)C(=O)O)cc1; d(aIle) = CC[C@H](C)[C@@H](N)C(=O)O; d(aThr) = C[C@@H](O)[C@@H](N)C(=O)O; NMeF = CN[C@@H](Cc1ccccc1)C(=O)O; Isobutyryl = CC(C)C(=O)*

For the molecule `C=CC(CCCCC)C1C(=O)NC(=O)C1C(=O)C1C2C(C)CC(C(=O)O)CC2CC1(O)C(=O)/C=C/C` (stereo not given), the Potency result in [1], in [2], in [3], in assay [4], in assay [5] and in assay [6] was “inactive” each time. Besides, the Potency entry in assay [7], in [9], in [11], in [13] and in assay [14] was “inactive” throughout. Further, the molecule was classed as inactive in assay [8], in assay [10] and in assay [15]. Also, the Potency in assay [12] is 2.09 µM (active).

Take `CC(C)=CC[C@H]1C[C@@]2(CC=C(C)C)C(=O)[C@](CC=C(C)C)(C(=O)C(C(=O)c3ccccc3)=C2O)C1(C)C`: the Potency in assay [16] is 6.68 µM (active); in [2] it was 8.38 µM (active); in [3], 14.9 µM (active); in assay [17] it was 4.21 µM (active); in [6] it was 11.8 µM (active); in [9], 20.9 µM (active). Moreover, the figures for the Potency in [18] and in assay [14] were 7.41 µM (active) and 30.5 µM (active), respectively. The Potency entry in assay [7], in assay [11], in [12], in assay [13] and in [19] was “inactive” in each case. Moreover, the result in assay [8], in assay [10] and in assay [15] was inactive.

On to `C/C=C(/C)c1cc(O)c(C)c2c1Oc1cc(O)cc(C)c1C(=O)O2`, for which the Potency result in [1], in assay [3], in [4], in assay [5], in [6] and in assay [7] was “inactive” in each case. Also, the Potency entry in assay [20], in [13] and in assay [19] was “inactive” each time. For the same molecule, the call in assay [8] and in [15] was inactive. Besides, the Potency in assay [18] was 10.5 µM (active).

Consider `CO[C@H]1[C@@H](OC(=O)/C(C)=C\[C@@H]2O[C@@H]2[C@H]2O[C@H]2C)[C@H](O)[C@H](OCC23C[C@@H]4[C@H](C)CC[C@H]4C4(C=O)CC2C=C(C(C)C)C34C(=O)O)O[C@@H]1C` (stereo not given in full), for which the Potency entry in [1], in assay [2], in assay [3], in [17], in [4] and in assay [5] was “inactive” throughout. For the same molecule, the Potency result in [6], in [7], in assay [9], in assay [18], in assay [11] and in assay [13] was “inactive” each time. In assay [19], the Potency entry is “inactive”. In addition, the Potency in assay [12] is 16.6 µM (active). The result in assay [15] was inactive.

For the molecule `CC[C@H](C)[C@H]1NC(=O)[C@@H](NC(=O)C(C)C)[C@@H](C)OC(=O)[C@H](COC(=O)CNC(C)=O)NC(=O)[C@@H]([C@@H](C)O)NC(=O)[C@H](Cc2ccccc2)N(C)C(=O)[C@H](c2ccc(OC)cc2)NC1=O` (Isobutyryl-T[d(aIle)][Phg(4-OMe)][NMeF][d(aThr)]S([Gly-Ac]); ester 1-C), the Potency result in assay [1], in assay [2], in assay [3], in [17], in [4] and in assay [5] was “inactive” in each case. Also, the Potency result in assay [6], in [7], in assay [9], in [20], in assay [18] and in assay [11] was “inactive” in each case. In addition, the Potency result in [13] and in assay [19] was “inactive” in each case. The call in assay [8], in assay [10] and in [15] was inactive.

Source of the values: PubChem BioAssay (NCATS).
